40 compounds from PubChem BioAssay AID493170 (National Center for Advancing Translational Sciences (NCATS), 2011) can be followed below.

Results filed as inconclusive are left out. Where a call stands in place of a potency, no number is given. Active and inactive are the calls of the source. Calls follow the shape of the dose curve; as a rule, active = well fitted inhibition curve with a large enough effect; inconclusive = small, poorly fitted or top-dose-only effect, or effect the other way; inactive = flat fitted curve, though single readings scatter.
Potency is read from the fitted curve at half-maximal effect.

For the assay, the target named is Ubiquitin carboxyl-terminal hydrolase 2 (Homo sapiens) (UniProt O75604). As to the kind of experiment: Ub-rhodamine 110 based assay for inhibitors Ubiquitin-specific Protease USP2a. Also: nearly all actives have a fitted effect of over 50% in size. The note with it: USP2a Ub-rhodamine110 cleavage, fluorescence; series mostly up to 38.3 µM. An excerpt: NIH Molecular Libraries Probe Centers Network [MLPCN] NIH Chemical Genomics Center [NCGC] MLPCN Grant: XO1-MH079852-01 PI Name: Nicholson, Ben. Progenra Inc, Malvern, PA NCGC Assay Overview: Homeostasis of cellular proteins is maintained through a combination of synthesis and degradation. The pathway that accounts for the majority of protein degradation is the ubiquitin-proteasomal pathway. Ubiquitin (Ub) is highly conserved in all cells and the generation of a multi-Ub chain typically targets proteins for degradation by the proteasome. However, ubiquitination is highly reversible and dynamic. Deubiquitination, the reverse process, is catalyzed through the action of enzymes referred to as isopeptidases or deubiquitinating enzymes (DUBs). This group of enzymes is collectively responsible for maintaining adequate pools of free ubiquitin and regulating the ubiquitination status of cellular proteins. The class of DUBs referred to as the ubiquitin-specific proteases (USP) family functions endoproteolytically to cleave Ub chains from a wide range of protein substrates. USP2a deubiquitinates fatty acid synthase (FASN) which has recently been identified as an emerging oncology target. To identify inhibitors of USP2a a cell-free assay was employed. This assay measures cleavage of a profluorescent substrate (Ub-Rhodamine 110; Boston Biochem Cat#: U-555) by USP2a. The assay gives a fluorescent read-out at excitation/emission wavelengths of 485/531. The USP2a enzyme was provided by Progenra, Inc. licensed for sale by LifeSensors, Inc.
Chain of Ubiquitin carboxyl-terminal hydrolase 2 (Homo sapiens) (O75604 whole entry, looked up): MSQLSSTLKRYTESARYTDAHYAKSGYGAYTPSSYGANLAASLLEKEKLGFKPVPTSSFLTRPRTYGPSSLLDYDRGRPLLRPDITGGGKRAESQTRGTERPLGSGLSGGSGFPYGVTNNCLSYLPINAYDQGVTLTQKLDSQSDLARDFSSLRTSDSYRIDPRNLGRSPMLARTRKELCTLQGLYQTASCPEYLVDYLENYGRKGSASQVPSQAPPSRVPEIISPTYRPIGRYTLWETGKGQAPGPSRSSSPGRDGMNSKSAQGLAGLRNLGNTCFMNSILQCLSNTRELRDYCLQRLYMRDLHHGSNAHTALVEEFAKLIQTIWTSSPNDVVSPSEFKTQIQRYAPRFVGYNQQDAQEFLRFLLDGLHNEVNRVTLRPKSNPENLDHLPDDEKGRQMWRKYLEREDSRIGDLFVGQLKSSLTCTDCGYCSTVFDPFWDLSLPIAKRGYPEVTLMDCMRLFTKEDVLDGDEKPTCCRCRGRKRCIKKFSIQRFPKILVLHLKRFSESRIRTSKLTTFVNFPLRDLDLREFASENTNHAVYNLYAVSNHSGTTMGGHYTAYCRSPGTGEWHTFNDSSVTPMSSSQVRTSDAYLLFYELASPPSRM
NCGC Assay Protocol: The assay buffer, prepared fresh at the day of the assay, contains 20mM Tris-HCl pH 8.0, 2mM CaCl2, 2mM beta-Mercaptoethanol, 0.05% CHAPS. 3uL of 10 nM (5 nM final) USP2a, was dispensed into a medium-binding black solid Kalypsys 1,536 well plate using the Kalypsys dispenser. The assay plate was then pinned with 23nL compounds in DMSO with a Kalypsys pintool in columns 5-48 (0.3% final DMSO concentration). The negative control was buffer/DMSO only in column 3. The assay plate is incubated at RT for 30min. Subsequently, 3uL of 300 nM Ub-Rhod110 (150 nM final) was dispensed into the plate using a Kalypsys dispenser. Plates were read after every minute for 7 min on a ViewLux (Perkin Elmer) plate reader using the following wavelengths: Ex 485nm /Em 531nm. Data were normalized to the AC100 inhibition (buffer alone). Concentration-response curves were fitted to the normalized data and the concentration-response curves were then classified based on curve quality (r2), response magnitude and degree of measured activity. The time zero reading was used to flag fluorescence artifacts.
Take `CN(C)c1ccc(C(CN)c2c[nH]c3ccccc23)cc1` (stereo not given): the Potency result is “inactive”.

On to `O=c1oc2c(CN3CCCCC3)c(O)ccc2c2c1CCCCC2`, for which the Potency entry is “inactive”.

With `COc1cccc(OC)c1-c1nn2c(-c3cc(-c4ccccc4)n[nH]3)nnc2s1`, the Potency was 6.31 µM (active).

In the case of `CC(C)c1ccc2c(c1)c(SC(C)(C)C)c(CC(C)(C)C(=O)O)n2Cc1ccc(Cl)cc1`, the Potency is 7.08 µM (active).

In the case of `CC(C(=O)Nc1ccc(C(=O)O)c(O)c1)N1C(=O)/C(=C\c2ccco2)SC1=S` (stereo not given), the Potency was 10 µM (active).

As for `CCOC(=O)c1c(NC(C)=O)sc2c1CCCNC2=O`, the Potency entry was “inactive”.

For the compound `O=C(COC(=O)/C=C/c1ccc(Cl)cc1)NC1CC1`, the Potency result is “inactive”.

`Cc1ccc(N=C2NC(=O)/C(=C/C=C/c3ccco3)S2)cc1`: the Potency was 7.08 µM (active).

As for `COCc1cc(C)nc(SCC[N+](C)(C)CC(=O)Nc2cccc(C(F)(F)F)c2)c1C#N`, the Potency entry is “inactive”.

Turning to `Cc1ccc(O)c(CC(C)C)n1`, the Potency entry was “inactive”.

`CC1CCN(c2ccc3c(c2)S(=O)(=O)c2cccc(C(=O)NC4CC4)c2C3=O)CC1`: the Potency result is “inactive”.

For the compound `O=C(CSc1nc2ccccc2c(=O)n1CC1CCCO1)NCc1ccccc1` (stereo not given), the Potency entry is “inactive”.

On to `CCOC(=O)C1CCCN(C(=O)c2cc(-c3ccco3)nc3ccccc23)C1` (stereo not given), for which the Potency is 4.47 µM (active).

In the case of `O=C1N=c2ccccc2=C1c1sc(Nc2ccc(O)cc2)nc1O`, the Potency is 7.94 µM (active).

Regarding `CSc1ccc(NC(=O)CSc2nc3[nH]c(=O)cc(O)c3s2)cc1`, the Potency is 5.62 µM (active).

As to `O=C(NC1CCCCC1)C(c1ccco1)N(C(=O)c1csnn1)c1cccc(F)c1` (stereo not given), the Potency result is “inactive”.

In the case of `C#CCOCCOCCOCCNc1nc(N2CCN(C(=O)CCCCCCCCCCNC(=O)Cn3cc(CCCCCN)nn3)CC2)nc(N2CCN(C(=O)CCCCCCCCCCNC(=O)Cn3cc(CCCCCN)nn3)CC2)n1`, the Potency entry is “inactive”.

On to `O=C(Cc1ccc(S(=O)(=O)N2CCOCC2)s1)Nc1nc2c(s1)CCCC2`, for which the Potency is 6.31 µM (active).

Turning to `CN1CCN(CCC(=O)N/N=C/c2cc([N+](=O)[O-])ccc2O)CC1`, the Potency entry was “inactive”.

As for `CCOc1cc(/C=C2\C(=O)N(c3nc(-c4ccc(Br)cc4)cs3)N=C2c2ccccc2)ccc1O`, the Potency was 3.16 µM (active).

Turning to `O=C(COC(=O)c1cccc(S(=O)(=O)N2CCc3ccccc32)c1)NC1CCS(=O)(=O)C1` (stereo not given), the Potency result is “inactive”.

For the compound `O=C(Cc1ccc(S(=O)(=O)N2CCOCC2)s1)NCCC(c1ccccc1)c1ccccc1`, the Potency was 10 µM (active).

Turning to `COc1ccc(-c2nc(Cn3c(SCc4ccc(F)cc4)nc4ccncc43)c(C)o2)cc1OC`, the Potency entry is “inactive”.

As for `Cc1cc(N=Nc2ccc(C)c(N=Nc3cc(C)c(N)cc3N)c2)c(N)cc1N`, the Potency result was “inactive”.

For the compound `CCCOc1ccc(N2C(=O)CC(NCCc3ccc(S(N)(=O)=O)cc3)C2=O)cc1` (stereo not given), the Potency result was “inactive”.

In the case of `CCOC(=O)C1CCN(C(=O)COC(=O)c2c(C)c(CC)nc3ccccc23)CC1`, the Potency result was “inactive”.

Regarding `COc1ccccc1C(=O)n1nc(-c2cccnc2)nc1NCc1ccccc1`, the Potency entry was “inactive”.

`COc1cccc(C(=O)NCc2ccc3[nH]c(C)cc3c2)c1`: the Potency entry is “inactive”.

Turning to `CC(C)N(C(=O)c1sc2cc([N+](=O)[O-])ccc2c1Cl)C(C)C`, the Potency result was “inactive”.

As for `COc1ccc(Cl)cc1S(=O)(=O)Nc1cccc(C(=O)O)c1`, the Potency result is “inactive”.

In the case of `O=C(CSc1nnc(SCc2ccccc2)s1)N/N=C/C=C/c1ccco1`, the Potency is 6.31 µM (active).

As to `CCc1cc2c(=O)c(-n3cnc4ccccc43)coc2cc1O`, the Potency entry was “inactive”.

On to `Cc1ccc(Nc2cc(C)nc(NCc3ccccc3)n2)cc1`, for which the Potency result is “inactive”.

With `Cc1ccc(S(=O)(=O)N2[C@@H](c3ccc(C(C)(C)C)cc3)C(C(=O)O)=CC[C@H]2c2ccc(C(C)C)cc2)cc1`, the Potency is 3.98 µM (active).

For `COC(=O)c1[nH]c2ccc(C)cc2c1NC(=O)CN1CCCc2ccccc21`, the Potency result is “inactive”.

As to `CCOc1ccc(C=NNc2ccc(S(=O)(=O)Nc3ccccc3C(=O)O)cc2[N+](=O)[O-])cc1`, the Potency is 2.82 µM (active).

As to `CC(OC(=O)CN(C)S(=O)(=O)c1ccc(Cl)cc1)C(=O)Nc1ccc(N2CCOCC2)cc1` (stereo not given), the Potency result was “inactive”.

In the case of `Cc1c(N=C/C=C2\N(C)c3ccccc3C2(C)C)c(=O)n(-c2ccccc2)n1C`, the Potency entry was “inactive”.

`O=C(NN=Cc1ccc(N2CCOCC2)s1)c1ccc([N+](=O)[O-])cc1`: the Potency result was “inactive”.

For `N#C/C(=C(/O)CSc1nnc(Cc2cccs2)n1C1CCCCC1)c1nc2ccccc2[nH]1`, the Potency is 7.08 µM (active).
